# The sample as a whole holds a higher share of hits than the screen did.
# TDP1 block: qHTS Assay for Inhibitors of Tyrosyl-DNA Phosphodiesterase (TDP1). Tyrosyl-DNA phosphodiesterase 1 (Homo sapiens), Q9NUW8. recombinant TDP1, AlphaScreen DNA substrate cleavage. Potency, µM (titrated, usually from 130 µM), actives largely listed as inhibitors. actives 0.28% (n = 350,000). AID 485290, 2010; note: nearly all actives have a fitted effect of over 40% in size
#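 AlphaScreen read-out: signal falls as enzyme removes the 3' tyrosine-FITC from a 5'-biotinylated DNA oligo (15 nM, 5 min, RT). Enzyme was E. coli-made recombinant Tdp1 at 1 nM, exposed to compound for 15 min beforehand; beads 10 ug/ml, 10 min.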
# KDM4E inh: qHTS Assay for Inhibitors of Human Jumonji Domain Containing 2E (JMJD2E) | actives 1.6% (n = 230,000) | AID 2147, 2009 | Lysine-specific demethylase 4E (Homo sapiens), B2RXH2 | Potency, µM (top dose mostly 57.1 µM), most hits filed as inhibitors | JMJD2E catalytic domain, FDH-coupled NADH fluorescence (FDH is formaldehyde dehydrogenase); note: nearly all actives have a fitted effect of over 50% in size
# RECQ1 inh: qHTS Assay for Inhibitors of RecQ-Like Dna Helicase 1 (RECQ1); ATP-dependent DNA helicase Q1 (Homo sapiens), P46063; RECQ1 DNA unwinding, red fluorescence kinetic read; Potency, µM (top dose mostly 57.3 µM), actives largely listed as inhibitors; actives 0.54% (n = 240,000); AID 2549, 2010; note: nearly all actives have a fitted effect of over 30% in size
# Target sequence (P46063 whole entry, looked up): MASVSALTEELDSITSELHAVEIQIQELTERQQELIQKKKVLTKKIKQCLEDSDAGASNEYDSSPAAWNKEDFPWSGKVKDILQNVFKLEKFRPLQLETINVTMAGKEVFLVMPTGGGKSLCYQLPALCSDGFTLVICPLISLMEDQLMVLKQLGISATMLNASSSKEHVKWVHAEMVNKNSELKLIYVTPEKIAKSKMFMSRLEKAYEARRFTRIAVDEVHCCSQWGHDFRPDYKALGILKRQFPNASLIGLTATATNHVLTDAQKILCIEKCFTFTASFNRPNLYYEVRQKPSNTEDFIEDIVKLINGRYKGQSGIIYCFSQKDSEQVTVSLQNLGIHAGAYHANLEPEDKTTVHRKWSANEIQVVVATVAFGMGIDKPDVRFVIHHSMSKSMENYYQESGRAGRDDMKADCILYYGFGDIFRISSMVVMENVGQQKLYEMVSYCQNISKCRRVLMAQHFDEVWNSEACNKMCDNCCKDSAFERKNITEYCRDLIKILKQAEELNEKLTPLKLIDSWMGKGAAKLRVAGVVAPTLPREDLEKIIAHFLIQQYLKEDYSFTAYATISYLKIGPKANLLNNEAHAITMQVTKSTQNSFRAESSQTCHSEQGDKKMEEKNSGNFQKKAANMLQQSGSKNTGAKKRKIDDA
#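 RECQ1T1 50 nM; forked duplex (20 bp + 30-nt ss tails) 200 nM, ATP 2 mM final; pH 8.0, 2 mM MgCl2, 2.5 ug/ml poly(dI-dC); 15 min compound preincubation; discontinuous kinetic read over 2 h at RT.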
# BLM inh: qHTS Assay for Inhibitors of Bloom's syndrome helicase (BLM) | AID 2528, 2010 | RecQ-like DNA helicase BLM (Homo sapiens), P54132 | actives 0.2% (n = 350,000) | Potency, µM (titrated, usually from 56.1 µM), most hits filed as inhibitors | recombinant BLM DNA unwinding, fluorescence dequenching; note: nearly all actives have a fitted effect of over 35% in size
# APE1 inh: qHTS Assay for Inhibitors of the Human Apurinic/apyrimidinic Endonuclease 1 (APE1); recombinant APE1, TAMRA/BHQ-2 abasic DNA cleavage fluorescence; DNA repair nuclease/redox regulator APEX1 (Homo sapiens), P27695; Potency, µM (highest dose often 65.8 µM), hits mostly inhibitors; actives 0.35% (n = 350,000); note: nearly all actives have a fitted effect of over 55% in size
#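 Quantitative HTS: incision of a TAMRA/BHQ-2 double-stranded substrate bearing a tetrahydrofuran abasic site by 0.75 nM APE1 raises fluorescence. Substrate 50 nM final, added after 15 min compound preincubation at room temperature; progress as third-minus-first kinetic read difference.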
# L3MBTL1 block: qHTS Assay for the Inhibitors of L3MBTL1. actives 0.66% (n = 230,000). Potency, µM (top dose mostly 57.1 µM), most hits filed as inhibitors. AlphaScreen L3MBTL1–H3K9me1 peptide binding. Lethal(3)malignant brain tumor-like protein 1 (Homo sapiens), Q9Y468; note: nearly all actives have a fitted effect of over 60% in size
#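 AlphaScreen proximity signal between nickel-chelate acceptor and streptavidin donor beads (final 10 ug/mL) reports binding of 50 nM L3MBTL1 to 75 nM biotin-H3 K9me1 peptide; complex incubated with compounds 30 min at room temperature; cefsulodin titration as control.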
# Hits are given with their value; . = inactive; ? = inconclusive; / = not tested or not shown; [ ] = another dose, or the depositor's remark. Unless noted, calls come from the whole dose curve; as a rule, active = well fitted curve in the direction sought with a large enough effect; inconclusive = small, poorly fitted or top-dose-only effect, or another doubt; inactive = no such curve, though single readings can be large; an effect the other way counts as inactive or inconclusive.
SMILES,TDP1 block,KDM4E inh,RECQ1 inh,BLM inh,APE1 inh,L3MBTL1 block
O=P(c1ccccc1)(c1ccccc1)c1nc(-c2ccccc2)oc1N1CCOCC1,/,?,.,.,.,.
O=C(O)CCCC(=O)Nc1ccccc1C(=O)O,.,.,.,.,.,.
CC(C)(C)c1ccc(Cn2cnc3c(cnn3C(C)(C)C)c2=O)cc1,/,/,/,/,.,/
O=C[C@H](O)[C@@H](O)[C@H](O)[C@H](O)CO,/,/,/,/,.,/
Cc1nn2c(-c3ccco3)ccnc2c1-c1ccc(F)cc1,.,/,/,.,/,/
S=C(Nc1ccccn1)c1ccccn1,.,12.6µM,.,.,.,/
CCn1c(=O)cc(SCC(=O)NCCc2ccc(OC)cc2OC)c2ccccc21,.,/,/,.,/,/
CCOc1ccc(-c2cc(-c3nc(-c4ccc(C)cc4)no3)[nH]n2)cc1,.,/,/,.,/,/
Cc1ccc(C)c(-n2c3nc(=O)[nH]c(=O)c-3cc3cc([N+](=O)[O-])ccc32)c1,.,.,.,20µM,.,?
Cc1cc(C(=O)COC(=O)c2cccc(O)c2)c(C)n1C1CC1,.,/,/,/,.,.
OCCN(CCO)c1ncnc2c1sc1nc(N3CCOCC3)c3c(c12)CCCC3,.,?,.,.,.,.
N#C/C(=C\c1ccc(O)c(O)c1)C(=O)Nc1ccccc1,.,15.8µM,.,.,?,.
CCN(CC)S(=O)(=O)c1cc(NC(=O)Cn2ncc(Cl)c(Cl)c2=O)ccc1C,.,.,?,.,?,17.8µM
O=C(O)CSC1CC(=O)N(c2ccc(Cl)cc2)C1=O (stereo not given),.,.,.,.,.,.
CC(C)C[C@@H](CC(=O)N[C@H](CC(=O)N[C@@H]1CCCC[C@H]1C(=O)N[C@H](CC(=O)N[C@@H](CCC(=O)O)CC(=O)O)Cc1c[nH]c2ccccc12)C(C)C)NC(=O)[C@@H]1CCCC[C@H]1N,.,.,.,7.08µM,.,/
N#C/C(=C\c1ccc(OC(=O)c2ccc(Br)s2)cc1)c1nc2ccccc2[nH]1,.,17.8µM,.,.,.,.
COc1c(O)cc2oc3cc(O)c(CC=C(C)C)c(O)c3c(=O)c2c1CC=C(C)C,.,.,.,.,.,/
COC(=O)c1ccccc1-c1c2ccc(=N)cc-2oc2cc(N)ccc12,.,/,/,/,26.7µM,.
Cc1cc(N(C)C)ccc1N=Nc1ccc2ncccc2c1,.,.,.,.,?,8.91µM
O=C(Nc1cccs1)Nc1cc(C(F)(F)F)ccc1Cl,.,/,/,.,/,/
C=CCN(c1ccccc1)S(=O)(=O)c1cccc(C(=O)Nc2ccncc2)c1,/,/,/,/,.,.
Cc1cc(C)cc(N2C(=O)CC(Sc3ncn[nH]3)C2=O)c1 (stereo not given),/,1.3µM,.,.,.,.
Cc1ccc(OCc2nc(-c3ccc(C(=O)NCCc4ccc(S(N)(=O)=O)cc4)cc3)oc2C)cc1,.,/,/,.,/,/
CCC(=O)Nc1ccc(OCc2cc(C3Nc4ccccc4C(=O)N3Cc3ccccc3)ccc2OC)cc1 (stereo not given),.,/,/,/,/,/
[O-][n+]1c(/C=C/c2ccccc2)ccc2ccccc21,/,/,/,.,.,.
SMILES,TDP1 block,KDM4E inh,RECQ1 inh,BLM inh,APE1 inh,L3MBTL1 block
O=C(O)c1ccc(CSc2nnc(-c3ccc([S+](=O)([O-])N4CCCC4)cc3)n2-c2ccccc2)cc1,/,/,/,/,.,/
Fc1cccc(-c2nc(-c3ccncc3)no2)c1,.,/,/,.,/,/
CCOc1ccccc1-c1noc(CSc2nnc(-c3ccccc3)n2-c2ccc(F)cc2)n1,.,/,/,.,/,/
C=CCN(c1ccccc1)S(=O)(=O)c1cccc(C(=O)Nc2nc3ccccc3[nH]2)c1,.,28µM,.,.,.,.
COc1ccc2oc(=O)c(/C(N)=N/NC(=O)c3ccncc3)cc2c1,50µM,/,/,.,.,/
Cc1nc(-c2ccc(S(=O)(=O)NCc3ccc(OC(C)C)cc3)cc2)co1,.,/,/,.,/,/
COC(=O)c1ccc(-c2nc3cc(Cl)c(N)cc3s2)cc1,.,2.51µM,.,.,.,.
C[C@H](NC(=O)/C(C#N)=C/c1ccc(O)c(O)c1)c1ccccc1,.,7.08µM,.,.,?,/
O=C(Cc1ccccc1)Nc1sc2c(c1C(=O)Nc1cccc(Cl)c1)CCCC2,.,/,/,/,/,/
O=C(c1ccncc1)N1CCC[C@@]2(CCN(Cc3cc(C(F)(F)F)cc(C(F)(F)F)c3)C2)C1,/,/,.,.,.,/
Cc1nnc(NC(=O)CSCc2cc(=O)c3ccccc3[nH]2)s1,39.8µM,/,/,.,.,?
COC(=O)C1C2CC3c4[nH]c5cc(OC)ccc5c4CCN3CC2CC(OC(=O)c2cc(OC)c(OC)c(OC)c2)C1OC (stereo not given),.,20µM,.,.,?,/
CC(=O)c1ccsc1-c1c(C)cc2oc(=O)cc(-c3ccccc3)c2c1C,.,/,22.4µM,.,.,.
Cc1cc(C)n2c(=S)[nH]nc2n1,.,7.08µM,.,.,.,.
COc1cc(OC)c(C2CC(=O)N3CN(c4ccccc4C)CSC3=C2C#N)cc1OC (stereo not given),.,22.4µM,.,.,.,.
CCCCN(CC)S(=O)(=O)c1ccc(C(=O)Nc2nnc(-c3cccs3)o2)cc1,.,25.1µM,.,.,.,/
O=C1C[C@H](c2ccccc2)Oc2cc(O)cc(O)c21,.,.,.,.,.,/
O=C(CCCCCNC(=O)c1ccccc1Br)N=Nc1c(O)[nH]c2ccccc12,?,.,.,.,25.1µM,.
CCCN1C(=O)C(Cc2nc3ccccc3c(=O)n2CC)c2ccccc21 (stereo not given),.,/,/,.,/,/
CCOc1cc(Cl)c(S(=O)(=O)n2ccnc2)cc1Cl,.,/,/,.,/,/
C=C1CCC2C(C)(CO)C(O)CCC2(C)C1C/C=C1\C(=O)OCC1O (stereo not given),.,.,.,.,.,/
COc1cc(C(=O)Oc2c(CN3CCOCC3)cc(Cl)c3cccnc23)cc(OC)c1OC,.,?,.,.,.,/
Cc1cc2c(s1)c1cnn(Cc3cc(C(F)(F)F)cc(Cl)c3F)c(=O)c1n2C,.,/,/,/,/,/
Cc1ccc(NC(=O)c2ccc3nc[nH]c3c2)nc1,35.5µM,/,/,.,.,/
CCOc1nc(-c2ccc(C)cc2)ccc1-c1noc(-c2cccnc2)n1,.,4.47µM,.,.,?,.
O=C1C2C3C=CC(C3)C2C(=O)N1c1ncn[nH]1 (stereo not given),16µM,.,.,.,?,.
COc1ccc(OC)c(/C=N\NC(=O)c2cc3c(ccc4ccccc43)o2)c1,.,/,/,.,.,/

# Bioassay records deposited in PubChem BioAssay by National Center for Advancing Translational Sciences (NCATS).
